Screens deposited in PubChem by National Center for Advancing Translational Sciences (NCATS).
Hits are enriched below; roughly 10% of the tested compounds scored in any of these assays.
hNpr1 antagonist – human Npr1 receptor antagonism. P16066. HEK293 hNpr1 GloSensor cGMP, ANP-stimulated luminescence. Potency, µM (top dose mostly 46.3 µM), for inactives: at the highest dose activity change, negative = inhibition, usual class: inhibitors. 1.6% of 76,000 active. AID 1347048; calls by dose curve; note: nearly all actives have a fitted effect of over 60% in size
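Compound pre-incubated 30 min at room temperature on GloSensor-loaded HEK293 cells stably carrying hNpr1 and the pGS-40F cGMP biosensor. Stimulation uses hNppA at 0.1 nM final; luminescence is taken at baseline and 20 min post-agonist.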
HEK cytotox – HEK 293 cell cytotoxicity; Potency, µM (series often up to 115 µM), for inactives: at the top dose activity change, negative = cytotoxicity, hits mostly inhibitors; 6.6% of 94,000 active; HEK 293 viability, ATP luminescence (CellTiter-Glo), 48-72 h; AID 1345083; note: nearly all actives have a fitted effect of over 60% in size
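CellTiter-Glo luminescence (cellular ATP) was read after 48 or 72 hr of compound exposure at 37 degree Celsius. Cells were HEK 293 plated at 250 cells/well.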
Luciferase inh – Photinus pyralis luciferase inhibition; P08659; purified P. pyralis luciferase, luminescence, biochemical; Potency, µM (highest dose often 115 µM), usual class: inhibitors; 2.5% of 76,000 active; note: nearly all actives have a fitted effect of over 65% in size
Target sequence (P08659 whole entry, looked up): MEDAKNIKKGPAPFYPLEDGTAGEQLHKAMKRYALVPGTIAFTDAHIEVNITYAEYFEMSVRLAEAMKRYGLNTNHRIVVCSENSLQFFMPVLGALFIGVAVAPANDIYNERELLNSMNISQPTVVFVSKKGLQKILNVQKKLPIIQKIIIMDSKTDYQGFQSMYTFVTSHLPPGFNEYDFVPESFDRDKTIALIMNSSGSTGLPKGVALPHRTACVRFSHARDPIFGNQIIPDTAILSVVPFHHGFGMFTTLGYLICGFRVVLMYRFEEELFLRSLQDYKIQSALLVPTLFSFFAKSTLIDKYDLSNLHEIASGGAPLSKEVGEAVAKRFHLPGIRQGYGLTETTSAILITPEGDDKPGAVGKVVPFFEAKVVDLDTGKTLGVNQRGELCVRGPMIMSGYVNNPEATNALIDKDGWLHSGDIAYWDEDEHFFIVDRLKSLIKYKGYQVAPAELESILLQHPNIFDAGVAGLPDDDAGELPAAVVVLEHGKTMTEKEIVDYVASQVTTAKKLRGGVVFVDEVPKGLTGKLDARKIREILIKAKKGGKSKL
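Inhibitors were tested against purified firefly luciferase in a biochemical, low-substrate format (both substrates at 10uM) and luminescence measured with a CCD imager.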
GPT2 inh – blocks human glutamate pyruvate transaminase 2 | Q8TD30 | Recombinant GPT2, coupled pyruvate oxidase/HRP Amplex Red fluorescence | Potency, µM (doses to about 57.7 µM), for the others: at the highest dose activity change, negative = inhibition, actives largely listed as inhibitors | 0.25% of 100,000 active | AID 1671188; note: nearly all actives have a fitted effect of over 60% in size
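Fluorescence of coupled pyruvate oxidase/HRP/Amplex Red system (50uM Amplex, 30 min, dark) reports pyruvate formed by GPT2. Enzyme reaction: 10ng/uL GPT2, 2mM L-alanine, 250uM a-KG, 30 min room temperature, pH 7.5; 50uM AOA control.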
3T3 cytotox – NIH 3T3 cell cytotoxicity; NIH 3T3 viability, CellTiter-Glo ATP luminescence, 48-72 h; Potency, µM (series often up to 96.7 µM), inactives show at the highest dose activity change, negative = cytotoxicity, actives largely listed as inhibitors; 4.3% of 94,000 active; AID 1345082; note: nearly all actives have a fitted effect of over 55% in size
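Viability of NIH 3T3 cells after 48 or 72 hr compound treatment at 37 °C was assessed by CellTiter-Glo, with luminescence imaged following a 10 min room-temperature step.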
Starred values were filed as active, the others as inactive; i = inactive; ? = inconclusive; · = no result shown; ! = a repeat was not active; [ ] = another dose, or the depositor's remark. Unless noted, calls come from the whole dose curve; as a rule, active = well fitted curve in the direction sought with a large enough effect; inconclusive = small, poorly fitted or top-dose-only effect, or another doubt; inactive = no such curve, though single readings can be large; an effect the other way counts as inactive or inconclusive. % is set by controls: 0 for no effect and ±100 for the full control effect; potency is the fitted concentration of half-maximal effect.

SMILES	hNpr1 antagonist	HEK cytotox	Luciferase inh	GPT2 inh	3T3 cytotox
CCc1cccc(OCC(=O)c2ccc3c(c2)N(CC(=O)NCc2ccco2)C(=O)CO3)c1	-16%	?	i	i	-19%
COc1ccccc1/C=C/CN1CCCC(CCC(=O)Nc2ccccc2F)C1 (centres undefined)	-1%	45µM*	i	-1%	?
Cc1ccsc1-c1[nH]nc2ncc(-c3ccccc3)nc12	-11%[70.6 µM]	?	i	?	?
O=c1cc(N2CCOCC2)oc2c(NCC3CCOCC3)nccc12	1%[70.6 µM]	-9%[172 µM]	i	4%[88.5 µM]	28µM*
Cc1cn2nc(C(=O)N3CCC(C(=O)NCc4cccnc4)CC3)cc2c(=O)[nH]1	3%	6%	i	i	4%
O=C(NCCc1cccs1)c1cc2n(n1)CC(c1ccc(Cl)cc1)OC2 (centres undefined)	?	?	i	i	?
COCCNC(=O)CNC(=O)c1cccc(-c2ccsc2)c1	·	-23%[172 µM]	·	i	-8%[138 µM]
Cc1ccccc1Cn1cc(-c2ccncc2)cc1C(=O)N1CCCC(C)C1 (centres undefined)	-8%	45µM*	i	3%	?
CC(C)CNc1ccc2c(n1)C(C)(C(=O)NC1COC1)CN(Cc1ccccc1)C2 (centres undefined)	-11%[70.6 µM]	?	i	-12%[88.5 µM]	?
Cc1oc(-c2cccc(Oc3ccccc3)c2)nc1CN(C)CCCO	7%	?	i	?	?
O=[S+]([O-])(NC1CCN(c2nccc(Nc3ccccc3F)n2)CC1)c1cccs1	·	45µM*	·	-2%	45µM*
O=C(Cc1ccc(F)cc1)Nc1ccc(-c2nnc3n2CCCC3)cc1	4%	?	i	-2%	-16%
O=C(C1CCCN(Cc2cccc(-c3ccsc3)c2)C1)N1CCN(Cc2ccccc2)CC1 (centres undefined)	·	40µM*	·	·	40µM*
CCN1c2cc(C(=O)Nc3ccccc3)ccc2C(=O)N2CCCCCC21 (centres undefined)	-3%	40µM*	i	i	?
COc1cccc(-c2c(C(=O)NCc3cccnc3)nc3sccn23)c1	·	-6%	·	4%	-9%
Cc1ccc2c(c1)C(N1CCN(C)CC1)=Nc1cccnc1N2	·	·	·	i	·
O=C(NC1CCN(Cc2cccc(-c3cccs3)c2)CC1)c1cccc(Cl)c1	·	20µM*!	·	i	?
COc1cccc(-c2ccccc2NC(=O)C2CCN(C/C(C)=C/c3ccccc3)CC2)c1	-28%	?	i	-21%	?
O=C(NCCC1CCCCC1)c1ccc2nccn2c1	-16%[70.6 µM]	50µM*	?	-5%[88.5 µM]	?
COc1ccc(OC2CNC2)cc1	·	-4%[230 µM]	·	i	-26%[174 µM]
CC(C)Oc1cccc2c1c(NC(=O)C1CCCO1)nn2Cc1ccccc1 (centres undefined)	4%	45µM*	i	i[11.5 µM]	?
Cc1csc(NC(=O)C2(C)COCc3cnc(Nc4ccccc4)nc32)n1 (centres undefined)	-12%[70.6 µM]	79µM*	i	-6%[88.5 µM]	?
CCOC(=O)C1CCN(C(=O)C2CCCN(Cc3cccc(-c4ccsc4)c3)C2)CC1 (centres undefined)	·	35µM*	·	·	?
O=C(NCC1CN(Cc2cccc(O)c2)CC12CN(c1ccccc1)C2)c1ccccc1 (centres undefined)	-18%[70.6 µM]	?	i	-5%[88.5 µM]	28µM*
C=CCNC(=O)[C@@H]1Cc2cn(Cc3nccn3C)c3cccc(c23)[C@H](CC(C)C)N1	-2%[70.6 µM]	?	i	?	79µM*
SMILES	hNpr1 antagonist	HEK cytotox	Luciferase inh	GPT2 inh	3T3 cytotox
Cc1cccc(-c2cccc(CN3CCC(NC(=O)Nc4ccc(Cl)cc4)CC3)c2)c1	·	6.3µM*	·	-5%	11µM*
O=C1NC2(CCN(C(=O)Cc3ccccc3)C2)OCc2ccccc21 (centres undefined)	14%[70.6 µM]	100µM*	i	i	-29%[138 µM]
Cc1ccc(CN2CCc3nc(C(=O)Nc4nc(C)cs4)oc3CC2)cc1	-21%[70.6 µM]	71µM*	i	-24%[88.5 µM]	?
OC1(CNc2cc(C(F)(F)F)nc(N3CCCC3)n2)CCCNCC1 (centres undefined)	-3%	?	i	?	-22%
Fc1ccc(CN2CCOC[C@H]2c2ncc(-c3ccc(Cl)s3)[nH]2)cc1	?	79µM*	i	-12%[88.5 µM]	?
CCOc1ccccc1NC(=O)C1c2ccccc2C(=O)N(CCOC)C12CCCCC2 (centres undefined)	?	-37%	i	i	?
O=C(NCC(F)F)C1CCCCN1Cc1ccc(-c2cccs2)cc1 (centres undefined)	·	25µM*	·	0%	-25%
COc1cccc(N2C(=O)NC(=NC3CCCCC3)C23CCCN(Cc2ccsc2)C3)c1 (centres undefined)	·	?	·	1%	40µM*
COc1ccccc1-c1[nH]nc2ncc(C(=O)N3CCC(c4ccccc4)CC3)nc12	?	?	i	-5%[88.5 µM]	?
O=C(NC1CCCCCC1)C1CCCCN1Cc1ccc(-c2ccsc2)cc1 (centres undefined)	·	?	·	5%	-34%
C=C1C[C@]23C[C@H]1CC[C@H]2[C@]1(C)CCC[C@@](C)(C(=O)O)[C@H]1[C@@H]3C(=O)O	·	·	·	i	·
Cc1ccc2nc(CO[C@H]3CN(Cc4ccc(F)c(F)c4)C[C@H]3F)[nH]c2c1	-27%[70.6 µM]	?	i	3%[88.5 µM]	?
O=C(NC1CCCCC1)c1c(-c2cccnc2)cc(=O)n2c1CCCC2	·	-32%	·	?	-24%
COc1ccc(CCNC(=O)c2nc3sccn3c2-c2ccc(C)cc2)cc1	·	?	·	2%[88.5 µM]	22µM*
COc1ccc(-c2cc3c(=O)n(CCNC(=O)c4cccc5[nH]ccc45)ccn3n2)cc1	-22%	32µM*	6.3µM*	i	?
COc1ccc2nc(NC(=O)Nc3ccccc3)sc2c1	·	·	·	-12%	·
CCOC(=O)C1CCN(C(=O)c2nc3sccn3c2-c2cccc(C(F)(F)F)c2)CC1	·	i	·	i	-6%
COc1ccc(C(=O)N2CCC(N3C(=O)c4c(c(C)nn4-c4ccccc4)C3C3CC3)C2)cc1 (centres undefined)	·	45µM*	·	·	?
